# Records with an inconclusive call do not appear. Active and inactive are the calls of the source. Calls come from the whole dose curve; as a rule, active = well fitted inhibition curve with a large enough effect; inconclusive = small, poorly fitted or top-dose-only effect; inactive = flat fitted curve, though single readings scatter.
# Test system: NIH3T3
# Assay: qHTS assay to identify novel small-molecules to repurpose for Merkel cell carcinoma treatment (AID 1296009); note: nearly all actives have a fitted effect of over 60% in size
# Conditions: MCC and control cell lines, CellTiter-Glo viability, 72 h; at 44.8 µM (top of the series) unless noted
# How it was run: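 72 hr, 37 degree celsius; NPC 8-pt / MIPE 11-pt dose response; compound pinned in DMSO; CellTiter-Glo, 10 min RT, luminescence; normalized to no-cell and DMSO controls.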
row,Compound,outcome
1,C=CC(C)(CC/C=C(\C)CC/C=C(\C)CC(O)/C=C(\C)C(=O)O)O[C@@H]1O[C@H](CO)[C@@H](O)[C@H](O)[C@H]1O[C@@H]1O[C@H](CO)[C@@H](O)[C@H](O)[C@H]1O (some centres undefined),inactive [at 17.4 µM]
2,O=C(NCc1ccc(OC(F)(F)F)cc1)C1c2ccccc2C(=O)N1C1CCOCC1 (centres undefined),inactive
3,COC(=O)[C@H](OC(C)=O)[C@H]1C(C)(C)C(=O)[C@H]2CC3=C4CC(=O)O[C@@H](c5ccoc5)[C@]4(C)CCC3[C@@]1(C)C2=O (some centres undefined),inactive [at 17.4 µM]
4,O=C(O[C@H]1[C@@H]2C[C@@H]3OC[C@@](O)([C@H]2[C@H](O[C@@H]2O[C@H](CO)[C@@H](O)[C@H](O)[C@H]2O)O3)[C@@H]1O)c1ccccc1,inactive [at 17.4 µM]
5,N#CC1C(=O)Nc2scc(-c3ccc(-c4ccccc4O)cc3)c2C1=O (centres undefined),inactive
6,CC1CCC(=O)CC(O)C(O)CC(=O)O1 (centres undefined),inactive
7,Cc1ncc([N+](=O)[O-])n1CC(O)CN1CCOCC1 (centres undefined),inactive
8,CC(C)(O)C1CC=C(C(=O)OCC2OC(Oc3c(O)cc(C(=O)O)cc3O)C(O)C(O)C2O)CC1 (centres undefined),inactive [at 17.4 µM]
9,CC1=CC[C@]2(C(=O)O[C@@H]3O[C@H](CO[C@@H]4O[C@H](CO)[C@@H](O[C@@H]5O[C@@H](C)[C@H](O)[C@@H](O)[C@H]5O)[C@H](O)[C@H]4O)[C@@H](O)[C@H](O)[C@H]3O)CC[C@]3(C)C(CCC4[C@@]5(C)C[C@@H](O)[C@H](O)[C@@](C)(CO)C5CC[C@]43C)C2C1C (some centres undefined),inactive [at 9.27 µM]

# Reference: PubChem BioAssay (NCATS)
